Data taken from PubChem BioAssay (Tox21).
Several values for one entry are separate records, joined by “and”; a condition that tells them apart may be missing. Equal values may be shown once. Inconclusive results are not listed. Where a call stands in place of a potency, no number is given. The source holds several records for some structures; these can differ, active in one and inactive in another. Activity calls are given as the source filed them. Unless noted, calls follow the shape of the full dose curve.

Key:
[1] = Nuclear factor erythroid 2-related factor 2/antioxidant responsive element (Nrf2/ARE) small molecule agonists: qHTS cell viability counter screen in human keratinocytes (AID 1919968; active = well fitted curve in the direction sought with a large enough effect in the repeat runs; an effect the other way counts as inactive or inconclusive; also: nearly all actives have a fitted effect of over 55% in size)
In short: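 CellTiter-Fluor fluorescence, read 1 h after reagent, gave viability in the same wells as the ARE-luciferase assay. KeratinoSens cells (1,500/well) had 23 h compound exposure at 37 C/5% CO2 following 5 h plating.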

[2] = Nuclear factor erythroid 2-related factor 2/antioxidant responsive element (Nrf2/ARE) small molecule agonists: luciferase reporter gene qHTS assay in human keratinocytes (AID 1919969); also: nearly all actives have a fitted effect of over 35% in size; also: potency is read from the fitted curve at half-maximal effect
[3] = target: Gonadotropin-releasing hormone receptor (Homo sapiens) (UniProt P30968); assay: Human gonadotropin-releasing hormone receptor (GnRHR) small molecule agonists, calcium flux assay in GnRHR-HEK293 cells (AID 1920063); also: nearly all actives have a fitted effect of over 35% in size
Gonadotropin-releasing hormone receptor (Homo sapiens), sequence (P30968 whole entry, looked up): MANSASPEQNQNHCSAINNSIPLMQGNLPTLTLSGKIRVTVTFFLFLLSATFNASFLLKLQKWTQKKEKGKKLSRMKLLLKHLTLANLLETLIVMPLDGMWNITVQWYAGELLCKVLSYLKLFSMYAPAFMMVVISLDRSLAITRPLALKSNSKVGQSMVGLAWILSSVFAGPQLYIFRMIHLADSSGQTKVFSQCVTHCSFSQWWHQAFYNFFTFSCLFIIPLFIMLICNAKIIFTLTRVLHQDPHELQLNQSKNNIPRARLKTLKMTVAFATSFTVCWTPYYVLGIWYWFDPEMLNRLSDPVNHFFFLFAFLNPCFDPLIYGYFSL
In short: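 Agonist mode: compounds at 15 concentrations, in triplicate, went onto calcium dye-loaded GnRHR-HEK293 cells. Intracellular calcium was then followed as 480/540 nm fluorescence at 1 s intervals over 3 min.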

[4] = target: KiSS-1 receptor (Homo sapiens) (UniProt Q969F8); assay: Human kisspeptin (KISS1R) small molecule agonists, calcium flux assay in KISS1R-HEK293 cells (AID 1920064; active = well fitted curve in the direction sought with a large enough effect in the repeat runs; an effect the other way counts as inactive or inconclusive)
KiSS-1 receptor (Homo sapiens), sequence (Q969F8 whole entry, looked up): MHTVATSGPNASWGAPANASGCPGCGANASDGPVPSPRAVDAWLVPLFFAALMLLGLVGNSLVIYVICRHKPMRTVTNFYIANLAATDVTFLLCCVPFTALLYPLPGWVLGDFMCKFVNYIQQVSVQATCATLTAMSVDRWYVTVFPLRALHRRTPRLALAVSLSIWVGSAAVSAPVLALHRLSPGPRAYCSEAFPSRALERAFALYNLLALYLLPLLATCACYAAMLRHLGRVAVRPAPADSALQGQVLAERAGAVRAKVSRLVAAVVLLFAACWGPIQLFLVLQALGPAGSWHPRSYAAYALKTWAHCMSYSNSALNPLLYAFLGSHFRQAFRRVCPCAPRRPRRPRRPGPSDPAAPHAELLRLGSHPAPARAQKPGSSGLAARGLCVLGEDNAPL
In short: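 Agonist mode: intracellular calcium rise tracked at 1 s intervals over 3 min (480/540 nm) immediately after compound addition to dye-loaded KISS1R-HEK293 stable cells. Each compound tested at 15 concentrations in triplicate.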

[5] = G protein-coupled receptor (GPCR) small molecule agonists, calcium flux assay: HEK293 wild type cell line counter screen (AID 1920065)
In short: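 Calcium flux counter screen: compound added in agonist mode at 15 concentrations in triplicate to dye-loaded parental HEK293 cells. Fluorescence (480/540) read kinetically for 3 min; ATP served as positive control.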

[6] = p53 small molecule agonists, cell-based qHTS assay with rat liver microsomes (AID 1963578)
In short: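 Metabolic activation is supplied by rat liver microsomes with NADPH (each 0.5 mg/mL final). p53RE-bla cells incubate with compound 16 h at 37 C; reporter activity is measured by LiveBLAzer fluorescence.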

[7] = p53 small molecule agonists, cell-based qHTS assay with human liver microsomes: qHTS cell viability counter screen (AID 1963579); also: nearly all actives have a fitted effect of over 45% in size
In short: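 After the 460/530 nm beta-lactamase read, CellTiter-Glo was added to the same wells and luminescence measured after 30 min at room temperature, giving viability of p53RE-bla cells treated 16 h with compounds plus microsomes and NADPH.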

[8] = p53 small molecule agonists, cell-based qHTS assay: qHTS cell viability counter screen (AID 1963581); also: nearly all actives have a fitted effect of over 45% in size
In short: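 Counter screen read by CellTiter-Glo luminescence (ATP content, 30 min at room temperature), run in the same wells as the beta-lactamase reporter read. HCT-116 p53RE-bla cells saw compounds for 16 h at 37 C.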

[9] = p53 small molecule agonists, cell-based qHTS assay (AID 1963582; active = well fitted activation curve with a large enough effect in the signal ratio in the repeat runs, not every such curve was filed as active; the % refers to the signal ratio)
In short: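 Read-out is beta-lactamase FRET fluorescence after 2 h at room temperature with LiveBLAzer B/G substrate. p53 response element-bla cells were treated 16 h at 37 C with compounds in DMSO, added 5 h after seeding.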

[10] = target: 5-hydroxytryptamine receptor 2A (Homo sapiens) (UniProt P28223); assay: 5-hydroxytryptamine receptor 2A (HTR2A) small molecule antagonists, cell-based qHTS assay (AID 1963586); also: nearly all actives have a fitted effect of over 45% in size
5-hydroxytryptamine receptor 2A (Homo sapiens), sequence (P28223 whole entry, looked up): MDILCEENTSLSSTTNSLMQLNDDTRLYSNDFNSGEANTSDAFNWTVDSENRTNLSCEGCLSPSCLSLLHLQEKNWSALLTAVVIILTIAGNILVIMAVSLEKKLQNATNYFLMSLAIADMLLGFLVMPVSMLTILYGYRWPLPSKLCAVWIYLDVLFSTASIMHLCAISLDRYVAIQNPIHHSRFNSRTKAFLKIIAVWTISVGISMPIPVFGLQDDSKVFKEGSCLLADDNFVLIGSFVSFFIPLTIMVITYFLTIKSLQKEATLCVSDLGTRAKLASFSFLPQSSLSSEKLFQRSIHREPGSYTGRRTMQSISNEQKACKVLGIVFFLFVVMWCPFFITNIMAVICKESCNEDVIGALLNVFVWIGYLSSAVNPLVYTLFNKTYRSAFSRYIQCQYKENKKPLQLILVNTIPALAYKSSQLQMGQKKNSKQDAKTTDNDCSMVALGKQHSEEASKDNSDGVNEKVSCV
In short: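 CHO cells stably expressing human HTR2A were plated for 18 h at 37 C, then loaded with calcium dye for 1 h. Compounds were preincubated 5 min at room temperature before DOI (4 nM solution) was added. Kinetic fluorescence was read for 3 min.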

[11] = target: 5-hydroxytryptamine receptor 2A (Homo sapiens) (UniProt P28223); assay: 5-hydroxytryptamine receptor 2A (HTR2A) small molecule agonists, cell-based qHTS assay (AID 1963587); also: nearly all actives have a fitted effect of over 30% in size
In short: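 CHO cells stably expressing human HTR2A, plated 18 h, loaded with calcium dye 1 h at 37 C. Agonist mode: compounds added and intracellular calcium fluorescence recorded kinetically for 2 min at 1 sec intervals.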

[12] = target: Muscarinic acetylcholine receptor M1 (Homo sapiens) (UniProt P11229); assay: Cholinergic receptor muscarinic 1 (CHRM1) small molecule antagonists, cell-based qHTS assay (AID 1963588); also: nearly all actives have a fitted effect of over 40% in size; also: potency is read from the fitted curve at half-maximal effect
Muscarinic acetylcholine receptor M1 (Homo sapiens), sequence (P11229 whole entry, looked up): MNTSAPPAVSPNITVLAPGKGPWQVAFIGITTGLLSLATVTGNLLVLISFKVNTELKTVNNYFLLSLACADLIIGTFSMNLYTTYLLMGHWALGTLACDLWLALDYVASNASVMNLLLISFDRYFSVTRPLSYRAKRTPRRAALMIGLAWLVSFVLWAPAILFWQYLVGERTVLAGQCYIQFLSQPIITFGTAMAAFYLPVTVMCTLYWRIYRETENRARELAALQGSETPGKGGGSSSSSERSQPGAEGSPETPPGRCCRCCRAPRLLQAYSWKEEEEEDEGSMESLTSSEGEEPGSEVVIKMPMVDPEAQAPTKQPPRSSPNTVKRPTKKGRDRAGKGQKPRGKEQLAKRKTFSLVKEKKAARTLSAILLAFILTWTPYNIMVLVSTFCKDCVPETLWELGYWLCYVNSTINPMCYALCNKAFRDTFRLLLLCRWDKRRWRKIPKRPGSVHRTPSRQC
In short: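 Compounds were tested at 15 concentrations in three independent runs. Dye-loaded CHRM1-CHO cells were exposed 5 min at room temperature before stimulation by acetylcholine added at 50nM. Intracellular calcium was read kinetically on FDSS for 3 min.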

[13] = target: Muscarinic acetylcholine receptor M1 (Homo sapiens) (UniProt P11229); assay: Cholinergic receptor muscarinic 1 (CHRM1) small molecule agonists, cell-based qHTS assay (AID 1963589); also: nearly all actives have a fitted effect of over 35% in size
In short: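 Agonist-mode calcium-flux screen: compounds at 15 concentrations, three independent runs, were pin-transferred onto dye-loaded human CHRM1-CHO cells. Fluorescence was then recorded kinetically every second over minutes.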

[14] = cAMP Responsive Elements (CRE) small molecule agonists, cell-based qHTS assay (AID 1963590)
In short: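 Agonist mode: compound added to CRE-bla HEK 293T cells (2,000/well, 18 h after plating) for 3 h at 37 C/5% CO2. Reporter activity detected via FRET beta-lactamase substrate, 2 h room-temperature loading.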

[15] = target: Beta-2 adrenergic receptor (Homo sapiens) (UniProt P07550); assay: Adrenergic beta2 receptor (ADRB2) small molecule antagonists, cell-based qHTS assay (AID 1963592); also: series mostly up to about 92 µM; nearly all actives have a fitted effect of over 50% in size
Beta-2 adrenergic receptor (Homo sapiens), sequence (P07550 whole entry, looked up): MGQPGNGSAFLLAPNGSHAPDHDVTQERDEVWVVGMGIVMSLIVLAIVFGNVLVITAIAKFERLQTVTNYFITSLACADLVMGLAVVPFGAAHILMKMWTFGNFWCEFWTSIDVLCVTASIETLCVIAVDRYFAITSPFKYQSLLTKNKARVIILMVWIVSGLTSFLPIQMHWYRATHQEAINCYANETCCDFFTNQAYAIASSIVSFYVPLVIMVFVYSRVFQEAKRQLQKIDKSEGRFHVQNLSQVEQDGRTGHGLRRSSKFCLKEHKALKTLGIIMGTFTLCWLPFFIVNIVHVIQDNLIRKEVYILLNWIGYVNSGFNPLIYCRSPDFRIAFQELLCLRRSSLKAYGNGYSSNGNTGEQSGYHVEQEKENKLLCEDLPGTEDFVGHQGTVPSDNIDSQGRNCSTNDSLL
In short: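 Assay format: CHO-ADRB2 cells, 18-20hr seeding at 37C/5% CO2, then compound plus 1nM isoproterenol agonist mix for 0.5hr RT. Homogeneous time-resolved fluorescence cAMP detection after 1hr, expressed as 665/615 nm ratio.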

[16] = target: D(2) dopamine receptor (Homo sapiens) (UniProt P14416); assay: Dopamine D2 receptor (DRD2) small molecule agonists, cell-based qHTS assay (AID 1963594); also: nearly all actives have a fitted effect of over 35% in size
D(2) dopamine receptor (Homo sapiens), sequence (P14416 whole entry, looked up): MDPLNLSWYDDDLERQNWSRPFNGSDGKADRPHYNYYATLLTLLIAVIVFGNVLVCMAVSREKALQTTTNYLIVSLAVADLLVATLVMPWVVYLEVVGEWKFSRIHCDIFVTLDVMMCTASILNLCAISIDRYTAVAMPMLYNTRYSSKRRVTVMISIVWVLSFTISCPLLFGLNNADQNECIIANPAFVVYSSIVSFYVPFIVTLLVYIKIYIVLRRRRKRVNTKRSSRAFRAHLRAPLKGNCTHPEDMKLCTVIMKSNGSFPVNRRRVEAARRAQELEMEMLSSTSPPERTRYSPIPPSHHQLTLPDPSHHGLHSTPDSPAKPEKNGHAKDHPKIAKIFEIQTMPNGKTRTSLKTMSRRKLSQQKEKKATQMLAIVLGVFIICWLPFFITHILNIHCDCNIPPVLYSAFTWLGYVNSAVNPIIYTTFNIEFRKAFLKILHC
In short: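 HEK293 cells stably expressing human DRD2, pre-treated with PDE inhibitor Ro20-1724 (0.1 mM final) and compound 10 min at room temperature, then stimulated with NKH477 (200nM […]) for 30 min. cAMP read by HTRF (665/620 nm).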

[17] = target: D(2) dopamine receptor (Homo sapiens) (UniProt P14416); assay: Dopamine D2 receptor (DRD2) small molecule antagonists, cell-based qHTS assay (AID 1963595; active = well fitted inhibition curve with a large enough effect in the signal ratio in the repeat runs, with a control signal flat; the % refers to the signal ratio)
In short: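 Human DRD2 antagonist qHTS measuring cAMP by HTRF. The cells are exposed to compound for 10 min, then to NKH477 (200 nM) and quinpirole (12 nM) for 30 min at RT, with Ro20-1724 (0.1 mM) present throughout.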

[18] = p53 small molecule agonists, cell-based qHTS assay with rat liver microsomes: qHTS cell viability counter screen (AID 1963580); also: nearly all actives have a fitted effect of over 45% in size
In short: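 After the beta-lactamase ratio was read, CellTiter-Glo was added to the same wells and luminescence measured at 30 min; cells had been treated 16 h at 37 C with compounds, rat liver microsomes and NADPH (0.5 mg/mL final each).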

[19] = cAMP Responsive Elements (CRE) small molecule antagonists, cell-based qHTS assay (AID 1963591; active = well fitted inhibition curve with a large enough effect in the signal ratio in the repeat runs, not every such curve was filed as active; the % refers to the signal ratio)
In short: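 Antagonist mode: compounds are added alongside the adenylyl cyclase activator NKH477 (0.25 uM final) to CRE-bla HEK293T cells for 3 h. LiveBLAzer FRET substrate, 2 h at room temperature, reports bla expression.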

[20] = target: Beta-2 adrenergic receptor (Homo sapiens) (UniProt P07550); assay: Adrenergic beta2 receptor (ADRB2) small molecule agonists, cell-based qHTS assay (AID 1963593);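 also: CHO cells stably overexpressing human ADRB2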
In short: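 CHO cells stably over-expressing ADRB2 were plated overnight at 37C, then dosed with compounds plus a stimulation mix containing 100uM IBMX and 25uM Ro-20-1724 for 0.5hr at room temperature. cAMP was measured by HTRF competition, 1hr.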

SMILES | Potency [1] | Potency [2] | Potency [3] | Potency [4] | Potency [5] | Potency [6] | Potency [7] | Potency [8] | Potency [9] | Potency [10] | Potency [11] | Potency [12] | Potency [13] | Potency [14] | Potency [15] | Potency [16] | Potency [17] | Potency [18] | Potency [19] | Potency [20]
CC[N+](=O)[O-] | inactive | inactive | inactive | inactive | inactive | inactive | inactive | inactive | inactive | inactive | inactive | inactive | inactive | inactive | inactive | inactive | inactive |  |  | 
O=P(OCCCl)(OCCCl)OCCCl | inactive | inactive | inactive | inactive | inactive | inactive |  | inactive | inactive | inactive |  | inactive | inactive | inactive | inactive | inactive | inactive | inactive | inactive | inactive
CCOP(=S)(OCC)Oc1cnc2ccccc2n1 | inactive | inactive | inactive | inactive | inactive | inactive | inactive | inactive | inactive | inactive | inactive | inactive | inactive | inactive | inactive | inactive | inactive | inactive | inactive | inactive
CCOP(=S)(OCC)Oc1ccc2c(C)c(Cl)c(=O)oc2c1 | inactive | inactive and 10.6 µM (active) | inactive | inactive | inactive | inactive | inactive | inactive | inactive | inactive | inactive | inactive | inactive |  | inactive | inactive | inactive | inactive |  | 
Cc1ccccc1N | inactive | inactive | inactive | inactive | inactive | inactive | inactive |  | inactive | inactive |  | inactive | inactive | inactive | inactive | inactive | inactive | inactive | inactive | inactive
CCCCCCCCOC(=O)c1ccccc1C(=O)OCCCCCCCC | inactive | inactive | inactive | inactive | inactive | inactive | inactive | inactive | inactive | inactive | inactive | inactive | inactive | inactive | inactive | inactive | inactive | inactive | inactive | inactive
CCNc1nc(NCC)nc(SC)n1 | inactive | inactive | inactive | inactive | inactive | inactive | inactive | inactive | inactive | inactive | inactive | inactive | inactive | inactive |  | inactive | inactive | inactive | inactive | inactive
C=CC#N | inactive | inactive | inactive | inactive | inactive | inactive |  | inactive |  | inactive |  | inactive |  | inactive |  | inactive | inactive | inactive | inactive | inactive
O=C(O)COc1ccc(Cl)cc1Cl | inactive | inactive | inactive | inactive | inactive | inactive | inactive | inactive | inactive | inactive | inactive |  | inactive |  | inactive | inactive | inactive | inactive |  | inactive
CCC/C=N/O | inactive | inactive | inactive | inactive | inactive | inactive |  |  | inactive | inactive | inactive | inactive | inactive | inactive | inactive | inactive | inactive | inactive | inactive | 
N#Cc1ccc(Cl)cc1 | inactive | inactive | inactive | inactive | inactive | inactive | inactive | inactive | inactive | inactive | inactive | inactive | inactive | inactive | inactive | inactive | inactive |  |  | inactive
N#CN=C(N)N | inactive | inactive | inactive | inactive | inactive | inactive | inactive | inactive | inactive | inactive | inactive | inactive | inactive | inactive | inactive | inactive |  | inactive | inactive | inactive
C=CCN1C[C@H](C)N([C@H](c2ccc(C(=O)N(CC)CC)cc2)c2cccc(OC)c2)C[C@H]1C | inactive | inactive | inactive | inactive | inactive | inactive | inactive | inactive | inactive | inactive | inactive | 2.59 µM (active) | inactive | inactive | inactive | inactive | inactive | inactive |  | 
CCC(=O)O[C@H]1CC[C@H]2[C@@H]3CCC4=CC(=O)CC[C@]4(C)[C@H]3CC[C@]12C | inactive | inactive | inactive | inactive | inactive | inactive | inactive | inactive |  |  | inactive |  | inactive |  | inactive | inactive | inactive | inactive |  | inactive
O=P(OCC(Br)CBr)(OCC(Br)CBr)OCC(Br)CBr (stereo not drawn) | inactive | inactive | inactive | inactive | inactive | inactive |  | inactive | inactive | inactive |  | inactive |  |  | inactive | inactive | inactive | inactive | inactive | 
